69 compounds from PubChem BioAssay AID651593 (National Center for Advancing Translational Sciences (NCATS), 2012) can be followed below.

The whole screen tested about 1,100 compounds, of which about 860 (78%) were called active. Another 19% or so got no clear call; they are omitted. Calls follow the shape of the dose curve; as a rule, active = well fitted activation curve with a large enough effect; inconclusive = small, poorly fitted or top-dose-only effect; inactive = flat fitted curve, though single readings scatter. So high a share suggests a set chosen from earlier hits. The list shows a part of the results.
Potency is read from the fitted curve at half-maximal effect.

This assay can be described thus: qHTS of Nrf2 Activators: Hit Validation in Primary Assay. Also: nearly all actives have a fitted effect of over 70% in size. To be noted: Nrf2/ARE reporter cell assay; Potency: activation; series mostly up to 46.1 µM. In outline:
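AREc32 cells stably carrying an ARE-driven firefly luciferase, plated overnight, then exposed 24 h at 37 °C to compounds at several concentrations. ARE activation read as luminescence with Steady-Glo after 30 min at room temperature.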
On the technique in general: In qHTS, concentration-response curves come from the screen itself.
For the compound `O=C(CSc1nccc(-c2cccs2)n1)Nc1ccc(F)c(Cl)c1`, the Potency was 20.6 µM (active).
The result for `Clc1nc2sccn2c1/C=N/n1cnc2ccccc21` reads 2.59 µM (active); that for `O=C(Oc1cccc(-c2cnc3ccccc3n2)c1)c1ccco1`, 3.26 µM (active); that for `O=C1c2cccc3cccc(c23)C(=O)N1CCCN(C(=O)c1cccs1)c1cccc(F)c1`, 2.31 µM (active).
The result for `COc1cccc(NC(=O)c2nc(SC)ncc2Cl)c1` reads 2.91 µM (active); that for `O=[N+]([O-])c1cccc(-c2cn(-c3ccccc3)c(=S)[nH]2)c1`, “inactive”.
`CNc1ccc(Br)cc(C(=O)/C=C/c2cccc(Cl)c2Cl)c1=O`: the Potency is 1.84 µM (active).
Regarding `Cc1cccc(-c2n[nH]c(=S)n2/N=C/C=C/c2ccco2)c1`, the Potency was 2.06 µM (active).
To `Cc1ccsc1/C=N/N=C1\C(=O)Nc2ccccc21` belongs 7.31 µM (active); to `Cc1nc(-c2ccccn2)sc1C(=O)Nc1ccc(F)cc1`, 2.31 µM (active).
To `O=c1oc2ccc(Br)cc2cc1-c1nc2ccccc2o1` belongs 23.1 µM (active); to `CSc1nc(Oc2ccc(Cl)cc2)c2sccc2n1`, 6.51 µM (active); to `Clc1ccc2nc(-c3ccco3)c(Cc3ccccc3)n2c1`, 23.1 µM (active).
The result for `c1ccc2nc3c(ccc4ccccc43)cc2c1` reads 9.2 µM (active); that for `Cc1c(Cl)cccc1N=c1c([N+](=O)[O-])nn(-c2ccccc2)n1O`, 2.31 µM (active).
Consider `CN(C)c1oc(/C=C/c2ccccc2)nc1C#N`, for which the Potency is 3.26 µM (active).
To `Cc1nc(NC(=O)/C=C/c2ccccc2)n[nH]1` belongs 3.66 µM (active).
To `CN(Cc1ccccc1)C(=O)c1ccc([N+](=O)[O-])o1` belongs 16.4 µM (active); to `C#CCSc1nnc(-c2sc3ccccc3c2Cl)o1`, 2.59 µM (active).
To `c1cc2c3c(cccc3c1)NN=N2` belongs 20.6 µM (active).
`O=C(Nc1nc2c(Cl)cccc2s1)c1ccc([N+](=O)[O-])o1`: the Potency was 3.66 µM (active).
To `O=C(/C=C/c1ccco1)NC(=S)Nc1nc(-c2ccc(Cl)cc2)cs1` belongs “inactive”; to `C(=Cc1cnnc2ccccc12)c1ccccc1`, 2.91 µM (active); to `CC(/C=N/n1c(-c2ccncc2)n[nH]c1=S)=C\c1ccco1`, 2.59 µM (active).
For the compound `COc1cc(NC(=S)Nc2ccccn2)c(OC)cc1Cl`, the Potency is 5.17 µM (active).
To `FC(F)(F)c1cc(-c2cccs2)nc(NCc2ccco2)n1` belongs 4.61 µM (active); to `c1cncc(-c2noc(-c3cccc4ccccc34)n2)c1`, 1.16 µM (active).
As to `CSC1=NC(C)(C)C=C(/C=C/c2ccc(Cl)cc2)N1`, the Potency was 9.2 µM (active).
To `CC(C)(C)c1csc(NC(=O)CCS(=O)(=O)c2ccc(F)cc2)n1` belongs 20.6 µM (active); to `O=C(Nc1ccc(Cl)cn1)c1cnn2cccnc12`, 5.17 µM (active); to `Clc1ccccc1C=NNc1ccccn1`, 2.31 µM (active).
To `CC(C)Cc1cc(-c2ccco2)c(C#N)c(N)n1` belongs 1.3 µM (active).
In the case of `Brc1cc2c(cc1/C=N/Nc1nc3ccccc3s1)OCO2`, the Potency was 2.31 µM (active).
The result for `Cc1ccc(N=C/C(C(=O)C(F)(F)F)=C(\O)c2ccco2)cc1Cl` reads 7.31 µM (active).
To `COC(=O)c1cc(=O)nc(NN=Cc2ccco2)s1` belongs 0.58 µM (active); to `CCOC(=O)c1cnc(-c2ccccc2)nc1-c1ccccc1`, 9.2 µM (active); to `O=[N+]([O-])c1cccc(/C=C/c2ccccn2)c1`, 4.61 µM (active).
The result for `Nc1c(Cl)c(Cl)nc(C(=O)N/N=C/c2ccco2)c1Cl` reads 2.59 µM (active); that for `Nc1nccc(-c2ccc(-n3cccc3)cc2)n1`, 13 µM (active); that for `Cc1cc(O)c(NC(=O)c2cc([N+](=O)[O-])ccc2Cl)cc1C`, 2.31 µM (active).
Consider `Cn1ccsc1=NC(=O)c1ccc([N+](=O)[O-])o1`, for which the Potency was 5.17 µM (active).
To `Nc1ccc2c(Cl)cc(Cl)cc2c1` belongs 2.31 µM (active).
The result for `CCOC(=O)c1sc(NC(=O)c2ccccc2F)c(C(N)=O)c1C` reads 2.31 µM (active); that for `C1=C(c2ccc(-c3ccccc3)cc2)Nc2ncnn2C1c1ccco1` (centres undefined), 6.51 µM (active); that for `Cc1ccc(S(=O)(=O)/N=C(/NNC(=O)c2cccc(Cl)c2)c2ccccc2)cc1`, 18.4 µM (active).
As to `O=C(/C=C/c1ccco1)Nc1ccc(Cl)c(-c2nc3cc(Cl)ccc3o2)c1`, the Potency is 1.16 µM (active).
To `CCOC(=O)CCn1c(=O)c2cccn2c2cccnc21` belongs 18.4 µM (active); to `CCOc1ccsc1C(=O)NNC(=O)c1ccco1`, 5.8 µM (active).
The result for `O=C(Nc1cccc(F)c1)c1ccco1` reads “inactive”; that for `O=C1C(Cl)=C(N2CCN(c3ccccc3[N+](=O)[O-])CC2)C(=O)c2ccccc21`, 3.66 µM (active); that for `CC(C)(C)/C(O)=C/c1nc2cc(Cl)ccc2oc1=O`, 13 µM (active).
With `Cc1cccc(N=C2NC(=O)S/C2=C\c2ccco2)c1`, the Potency was 3.26 µM (active).
Consider `Brc1ccc(-c2csc(N/N=C/c3ccco3)n2)cc1`, for which the Potency was 2.91 µM (active).
To `COc1cccc(NC(=O)c2cc(Cl)nnc2Cl)c1` belongs 18.4 µM (active).
The result for `Cc1cc(=O)oc2c(C(=O)/C=C/c3ccccc3)c(O)ccc12` reads 2.59 µM (active); that for `O=C(COCc1cc(-c2ccc(F)cc2)on1)Nc1cc(Cl)ccc1O`, 8.2 µM (active); that for `O=C(NC(=S)Nc1nc(-c2ccccc2)cs1)c1cccs1`, 3.66 µM (active).
The result for `N#C/C(=C\c1ccccc1)c1ccccn1` reads 13 µM (active); that for `O=C(/C=C/c1ccccc1Cl)Nc1nc(-c2cccs2)ns1`, 7.31 µM (active).
Take `S=c1[nH]nc(-c2ccco2)n1/N=C/c1ccc(Br)s1`: the Potency is 2.31 µM (active).
Regarding `C/C(=N\NC(=O)c1cccc(S(=O)(=O)Nc2cccc(Cl)c2)c1)c1cccs1`, the Potency result is “inactive”.
To `COC(=O)c1sccc1NC(=O)c1cccc(Cl)c1` belongs 20.6 µM (active); to `Nc1c(C(=O)c2ccc(Br)s2)oc2ccccc12`, 5.17 µM (active); to `Oc1c(-c2cc(-c3ccco3)[nH]n2)ccc2ccccc12`, 2.31 µM (active).
The result for `O=[N+]([O-])c1ccccc1/C=N/Nc1nccnc1Cl` reads 16.4 µM (active); that for `Cc1cc(=O)n2nc(-c3ccccc3)sc2c1C#N`, 4.11 µM (active); that for `COc1ccc(COc2ccsc2C(=O)Nc2ccc(Cl)cc2)cc1`, 4.61 µM (active).
The result for `O=C(NC(=S)Nc1ccc(Cl)cn1)c1cccs1` reads 2.91 µM (active); that for `O=C(Nc1ccccc1[N+](=O)[O-])C1COc2ccccc2O1` (centres undefined), 4.61 µM (active).
